Screens deposited in PubChem by several laboratories.
An excerpt weighted towards active compounds, which were near 2.8% of everything screened.
GAA850 FXN act – FXN promoter activators, primary screen, cell-based, luciferase luminescence, HEK293 lucGAA850. HEK293 lucGAA850 FXN promoter luciferase reporter, 24 h; percent of 10 µM SAHA response. activation, % at 6 µM. hit rate 0.56% among 360,000. AID 540364, 2011;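 active = activation above the average of all compounds screened plus 3 SD, cutoff fixed separately per campaign, cut at about 7.5% in these data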
esBAF inh – Bmi1 luciferase reporter increase in mESCs, primary screen, esBAF inhibitor project, mouse ES cells, Bmi1 luciferase knock-in, single point; 24 h; 100% = twice the neutral-well signal; reporter increase, % at 12.5 µM; hit rate 2% among 350,000; in the data active = activation above about 40%; inconclusive = no clear call, values can overlap the other calls;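 note: a rise in the Bmi1 reporter signal indicates esBAF inhibition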
Wnt bcat act – Wnt/beta-catenin pathway activators, primary screen, cell-based, plate reader, single point | activation, % at 9.35 µM | Wnt/beta-catenin reporter cell assay, activator | hit rate 1.2% among 300,000; in the data active = activation above about 30%, passing the limit was not always enough; inconclusive = no clear call, values can overlap the other calls
MITF act – activators of MITF-driven TRPM1 promoter reporter, primary screen, cell-based, SK-MEL-5, luciferase, single point | SK-MEL-5 TRPM1-promoter luciferase, 24 h; % of positive control, neutral wells = 0 | activation, % at 12.5 µM | hit rate 0.75% among 300,000;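 active = mean activation of at least 80% with every replicate also reaching 80%; inconclusive = mean reaches 80% but some replicate falls short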
GAA30 counter – GAA30 FXN promoter activators, confirmation, counter-screen for GAA850 frataxin promoter activator project, cell-based, luminescence, HEK293, lucGAA30, triplicate; shares compounds with GAA850 FXN act; HEK293 lucGAA30 FXN promoter luciferase, 24 h; DMSO = 0%, 5 µM ipriflavone = 100%; activation, % at 6 µM; hit rate 66% among 1,900;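 active = mean activation above the mean of solvent-only control wells plus 3 SD, cut at about 22% in these data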;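 note: counterscreen of GAA850 promoter hits where activity marks nonselective or luminescence artifacts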
FXN GAA850 conf – FXN GAA850 promoter activators in reporter cells, confirmation, cell-based, luminescence, HEK293 lucGAA850, triplicate; shares compounds with GAA850 FXN act; HEK293 lucGAA850 FXN promoter luciferase reporter, 24 h; 100% = activation by SAHA; activation, % at 6 µM; hit rate 86% among 1,900; AID 588351, 2011;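 active = mean activation above a set limit taken from the primary screen, cut at about 8% in these data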
Each line names hits and unclear results; the compound was inactive in the other large screens (follow-up assays come after a bar, where shown).

CCCN1CCC(=O)N([C@H](CSc2ccc(C)cc2)Cc2ccccc2)CC1	none
COc1ccc(NC(=O)N(C)C[C@H]2Oc3c(NC(=O)C4CCOCC4)cccc3C(=O)N([C@H](C)CO)C[C@H]2C)cc1	none (no result: GAA850 FXN act, Wnt bcat act, MITF act)
Cc1ccc(/C=C/C(=O)N2CCc3ccccc32)o1	GAA850 FXN act 10.6, Wnt bcat act inconclusive | GAA30 counter 115.8 | FXN GAA850 conf 37.4
c1coc(CNc2nc(-c3cccs3)cs2)c1	none (no result: esBAF inh)
Cc1ccc(S(=O)(=O)N(C)C[C@H]2OCCCC[C@H](C)Oc3ccc(NS(=O)(=O)c4ccc(Cl)cc4)cc3C(=O)N([C@H](C)CO)C[C@@H]2C)cc1	none (no result: GAA850 FXN act, Wnt bcat act, MITF act)
Cc1ccc(S(=O)(=O)Nc2cccc3c2O[C@@H](CN(C)S(=O)(=O)c2ccc(F)cc2)[C@H](C)CN([C@@H](C)CO)C3=O)cc1	none (no result: GAA850 FXN act, Wnt bcat act, MITF act)
Cc1ccnc(Nc2nc3ccccc3o2)n1	none
CCC(=O)Nc1cccc(NC(=S)NC(=O)c2ccccc2Cl)c1	none (no result: esBAF inh, Wnt bcat act)
CCN1C(=O)CC(N2CCN(c3ccc(Cl)cc3)CC2)C1=O (configuration not stated)	none
O=C(/C=C1\OCc2ccccc21)OCc1ccccc1	none (no result: GAA850 FXN act, esBAF inh, MITF act)
CCOc1ccc(N(CC(=O)Nc2ccc(OC)cc2)S(C)(=O)=O)cc1	none (no result: MITF act)
COc1cccc(C(=O)c2sc(NC(C)C)nc2N)c1	GAA850 FXN act 12 | GAA30 counter 69 | FXN GAA850 conf 89
O=C(NNS(=O)(=O)c1ccccc1)C1CCN(S(=O)(=O)c2ccc(Cl)cc2)CC1	none (no result: MITF act)
N#Cc1cc(Oc2cccc3cccnc23)c(-n2nnc3ccccc32)cc1C#N	GAA850 FXN act 7.7 (no result: esBAF inh) | GAA30 counter inactive | FXN GAA850 conf 15
CCOC(=O)C(C(=O)OCC)c1cc(Br)c2noc3c2c1C(=O)c1ccccc1-3	none (no result: esBAF inh, Wnt bcat act)
NC(=S)NN=C1c2ccccc2-c2cc(Br)ccc21	GAA850 FXN act 10.5 | GAA30 counter inactive | FXN GAA850 conf 13.6
O=C1C(=C2CCCCC2)SC(=S)N1Cc1ccco1	none
COc1cccc(-c2cc(C(=O)N3CCN(c4ncccn4)CC3)c3ccccc3n2)c1	none (no result: Wnt bcat act)
Cc1ccccc1S(=O)(=O)N(C)C[C@@H]1OCc2ccccc2-c2c(n(C)c3ccccc23)C(=O)N([C@H](C)CO)C[C@@H]1C	GAA850 FXN act 20 (no result: MITF act) | GAA30 counter inactive | FXN GAA850 conf 10
OCC1OC(n2cnc3c(NC4CCCCC4)ncnc32)C(O)C1O (configuration not stated)	GAA850 FXN act 9.6 | GAA30 counter 37.1 | FXN GAA850 conf 16.7
C/C(=N\NC(=O)c1ccc2c(c1)OCO2)c1ccc(NS(C)(=O)=O)cc1	esBAF inh 50.9
COc1cc2c(O)c3c(c(-c4ccc5c(c4)OCO5)c2cc1OC)C(=O)OC3	GAA850 FXN act 19.8 | GAA30 counter inactive | FXN GAA850 conf 26.6
C[C@H]1CCCCO[C@H](CN(C)Cc2ccncc2)[C@@H](C)CN([C@@H](C)CO)C(=O)c2cc(NC(=O)Nc3cccc4ccccc34)ccc2O1	none (no result: GAA850 FXN act, Wnt bcat act, MITF act)
Cc1ccc(N(CC(O)Cn2c3ccccc3c3ccccc32)S(C)(=O)=O)cc1 (configuration not stated)	none
CC1(C)CC(=O)C(N=Nc2ccc(Cl)cc2)=C(O)C1	none (no result: esBAF inh)
N#C/C(=C/c1ccc(N2CCCCC2)o1)c1cccc(F)c1	GAA850 FXN act 14.6, esBAF inh 74.3 | GAA30 counter 106.4 | FXN GAA850 conf 41.4
O=c1c2c3c(sc2nc2n1N=C(c1cccs1)CS2)CCCC3	GAA850 FXN act 9.6, MITF act 135 (no result: esBAF inh, Wnt bcat act) | GAA30 counter 87 | FXN GAA850 conf 40
O=C(Nc1ccc2oc(-c3ccccc3Cl)nc2c1)c1ncn[nH]1	esBAF inh inconclusive
CC1Oc2ccccc2C=C1/C=N/Nc1ccc(C(=O)O)cc1 (configuration not stated)	GAA850 FXN act 10.2 (no result: esBAF inh) | GAA30 counter 97.4 | FXN GAA850 conf 38.4
Cc1ccnc(NC(=O)Cc2ccc(-c3ccccc3)cc2)c1	GAA850 FXN act 7.9 (no result: esBAF inh) | GAA30 counter 100.8 | FXN GAA850 conf 46.2
Cc1cccc(NC(=O)Nc2ccc(F)cc2)n1	esBAF inh inconclusive
C=CCNc1nc2c(c(=O)n(C)c(=O)n2C)n1Cc1ccc(F)cc1	GAA850 FXN act 11 | GAA30 counter inactive | FXN GAA850 conf inactive
COCC#Cc1cnc2c(c1)C(=O)N([C@@H](C)CO)C[C@@H](C)[C@@H](CN(C)Cc1ccc3c(c1)OCO3)O2	none (no result: GAA850 FXN act, Wnt bcat act, MITF act)
CCSc1nc2ccccc2n1CC(=O)OC	none
O=C1[C@H](Cc2ccccc2)NCC=CC[C@H](c2ccco2)N1Cc1ccccc1	GAA850 FXN act 11 | GAA30 counter inactive | FXN GAA850 conf inactive
CCC(=O)N(C)C[C@@H]1Oc2cc(-c3ccccc3F)ccc2S(=O)(=O)N([C@H](C)CO)C[C@H]1C	none (no result: GAA850 FXN act, Wnt bcat act, MITF act)
COc1cc(Nc2nc3ccccc3n3nnnc23)cc(OC)c1OC	GAA850 FXN act 16.7 | GAA30 counter 33.1 | FXN GAA850 conf 9.5
CC(C)(C)N1C(=O)[C@H]2[C@@H](c3ccc(Br)cc3)N3C(=O)N(c4cccc(Br)c4)C(=O)[C@@]3(Cc3ccccc3)[C@H]2C1=O	GAA850 FXN act 14.7 (no result: Wnt bcat act) | GAA30 counter inactive | FXN GAA850 conf 11.2
Nn1cnc2c(ncn2C2OC(CO)C(O)C2O)c1=O (configuration not stated)	GAA850 FXN act 13.2 (no result: MITF act) | GAA30 counter inactive | FXN GAA850 conf inactive
O=C(C[C@H]1C[C@H]2c3cc(NC(=O)Nc4ccc(C(F)(F)F)cc4)ccc3O[C@H]2[C@@H](CO)O1)NCc1ccccn1	none (no result: GAA850 FXN act, Wnt bcat act, MITF act)
COc1ccccc1-c1cn(CC[C@H]2CC[C@H](NC(=O)c3ccccc3F)[C@H](CO)O2)nn1	none (no result: GAA850 FXN act, Wnt bcat act, MITF act)
Cc1ccccc1C(=O)Nc1ccc(O)c2c(=O)cc(-c3ccccc3Cl)oc12	none
COC(=O)c1c(NC(=O)CN2CCC3(O)CCCCC3C2c2ccc(OC)cc2OC)sc(C)c1C (configuration not stated)	GAA850 FXN act 10 (no result: esBAF inh) | GAA30 counter 26 | FXN GAA850 conf inactive
O=C(C[C@@H]1CC[C@H]2[C@@H](COC[C@H](O)CN2CCc2ccccc2)O1)NCc1ccccc1	none (no result: GAA850 FXN act, Wnt bcat act, MITF act)
COc1ccc(-c2nc(-c3ccc(O)cc3O)cs2)cc1OC	GAA850 FXN act 8.7 | GAA30 counter 75.0 | FXN GAA850 conf 36.4
Cc1ccc(N(C(=O)c2nsc(Cl)c2Cl)C(C(=O)NC2CCCC2)c2ccc(O)cc2)cc1C (configuration not stated)	GAA850 FXN act 9.5 (no result: esBAF inh) | GAA30 counter 33.6 | FXN GAA850 conf 14.0
Cc1ccc(NC(=O)CSCC(=O)Nc2cc(C(F)(F)F)ccc2N2CCOCC2)cc1	GAA850 FXN act 11 (no result: esBAF inh, Wnt bcat act) | GAA30 counter 25 | FXN GAA850 conf 11
CCC/C=C/c1ccc(CN2C(C(C)C)C(=O)N(Cc3cn(CC4CCCCC4)nn3)CCS2(=O)=O)cc1 (configuration not stated)	GAA850 FXN act 7.9 (no result: MITF act) | GAA30 counter inactive | FXN GAA850 conf inactive
CC(O)C(O)C(O)C(O)/C=N/NC(=O)c1ccccc1 (configuration not stated)	GAA850 FXN act 7.7 (no result: esBAF inh) | GAA30 counter 23 | FXN GAA850 conf inactive
CCC(C)[C@H](NS(=O)(=O)c1ccc(C)cc1)C(=O)N1CCC(C(=O)N2CCC(C(N)=O)CC2)CC1 (some centres not stated)	GAA850 FXN act 18.6 | GAA30 counter inactive | FXN GAA850 conf inactive
